Only some compounds are listed: those with a hit (about 9.3% of all), similar ones and a draw of the others.
VACV Venus inh: inhibitors of vaccinia virus (Venus reporter) | Potency, µM (top dose mostly 36.5 µM), most hits filed as inhibitors | AID 720580 | Vaccinia virus Venus reporter expression, fluorescence | 0.46% of 330,000 active; calls by dose curve; tested in A549 cells; note: nearly all actives have a fitted effect of over 30% in size
HCV inhibitor: HCV inhibition; Huh7.5.1 HCVcc-Cre infection, luciferase reporter, 44 h; Potency, µM (series often up to 41.8 µM), actives largely listed as inhibitors; 3.4% of 340,000 active; AID 651820
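Infectious HCV cell culture screen: compound-treated cells (1,000/well, pre-plated 4 h) are infected with HCVcc-Cre at roughly 0.5 moi and grown 44 h. Infection is quantified by luciferase signal after 15 min substrate incubation at room temperature.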
FMDV antiviral: blocks foot and mouth disease virus; FMDV antiviral cell-based qHTS; Potency, µM (top dose mostly 57.9 µM), actives largely listed as inhibitors; 1.2% of 410,000 active; calls by dose curve; tested in HEK293T cells; note: read-out not given here; nearly all actives have a fitted effect of over 45% in size
HCMV antiviral: human cytomegalovirus inhibition; HFF cells, HCMV-luciferase reporter, 72 h; active compounds read low; activity change, negative = inhibition, % at 57.5 µM; 4.5% of 410,000 active; AID 1259415; in the data active = activity change below about -60%; inconclusive = no clear call, values can overlap the other calls; inactive = above about -39%
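Steps: HFFs plated, 16 h 37C; compounds added; HCMV-luciferase added to MOI 1 PFU/cell; 72 h 37C; OneGlo reagent, 5 min room temperature; luminescence read, normalized to controls.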
VACV mCherry inh: inhibitors of vaccinia virus infection (mCherry reporter signal) | 0.63% of 310,000 active | Potency, µM (highest dose often 36.5 µM), most hits filed as inhibitors | Vaccinia virus mCherry reporter infection, fluorescence; calls by dose curve; tested in A549 cells; note: nearly all actives have a fitted effect of over 35% in size
Sm TGR block: S. mansoni TGR enzyme inhibition. Q962Y6. purified TGR, DTNB reduction, TNB absorbance 405 nm. Potency, µM (titrated, usually from 114 µM), usual class: inhibitors. 3% of 360,000 active; note: nearly all actives have a fitted effect of over 60% in size
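First, TGR (20 nM dispensed) and NADPH were mixed with compound. Second, a 15 min room-temperature incubation followed. Third, further NADPH and then DTNB were added to start the reaction. Finally, TNB absorbance was monitored kinetically.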
Large screens that a line does not name were inactive. Unless noted, calls come from the whole dose curve; as a rule, active = well fitted curve in the direction sought with a large enough effect; inconclusive = small, poorly fitted or top-dose-only effect, or another doubt; inactive = no such curve, though single readings can be large; an effect the other way counts as inactive or inconclusive.

Cc1ccc(-c2csc3ncnc(N4CCN(C(=O)c5ccccc5)CC4)c23)cc1	VACV Venus inh inconclusive, HCV inhibitor inconclusive, FMDV antiviral 25µM, HCMV antiviral -70
COc1ccc(Cl)cc1NC(=O)c1c(-c2ccccc2)noc1C	HCV inhibitor inconclusive
CCc1nc2sc3ccccc3c(=O)c2c(=O)n1Cc1ccco1	Sm TGR block 35µM
COC(=O)c1ccc(-n2c(CCC(=O)O)ccc2-c2ccccc2)cc1	FMDV antiviral inconclusive, Sm TGR block 14.1µM (no result: VACV Venus inh, HCMV antiviral, VACV mCherry inh)
CCc1ccc2[nH]c(=O)c(C(c3nnnn3CCOC)N3CCN(c4ccc(F)cc4)CC3)cc2c1 (configuration not stated)	VACV mCherry inh inconclusive, Sm TGR block 50µM
CCOC(=O)[C@]12CCC=C1N(CCC1=CCCCC1)C(=O)[C@H](CC(=O)N1CCCC1)C2	none (no result: HCV inhibitor, Sm TGR block)
CC(=O)c1ccc(-n2c(CCC(=O)O)ccc2-c2ccc(Br)cc2)cc1	Sm TGR block inconclusive (no result: VACV Venus inh, VACV mCherry inh)
O=C(/C=C/c1ccc(Cl)c(Cl)c1)NCc1ccco1	none
CCOc1ccccc1C(=O)NC1CCN(Cc2ccccc2)CC1	none
O=C(c1cccs1)c1cn(Cc2ccccc2Cl)c2ccccc12	HCV inhibitor inconclusive (no result: VACV Venus inh, VACV mCherry inh)
O=C(NCSc1ccncn1)c1ccccc1	Sm TGR block 28µM (no result: VACV Venus inh, VACV mCherry inh)
O=C(O)c1cc(N/N=C/c2c[nH]c3ccccc23)ccc1Cl	none
Cc1cc(-c2ccco2)n(CC(=O)NCc2ccco2)n1	Sm TGR block 40µM
CCC(=O)NC(c1cccc([N+](=O)[O-])c1)c1c(OC(C)=O)ccc2ccccc12 (configuration not stated)	FMDV antiviral inconclusive (no result: VACV mCherry inh)
CC(=O)c1ccc(OCCCN2CCCCC2)cc1	none (no result: VACV Venus inh, VACV mCherry inh)
COc1ccc(NC(=O)c2cc(-c3cccnc3)nc3c(C)c(C)ccc23)c(OC)c1	HCV inhibitor 13µM, FMDV antiviral inconclusive (no result: VACV Venus inh, VACV mCherry inh)
COc1ccc(C2(CNC(=O)c3ccccc3[N+](=O)[O-])CCOCC2)cc1	none (no result: Sm TGR block)
CN(CC(=O)NCc1ccco1)S(=O)(=O)c1ccc2c(c1)n(C)c(=O)c(=O)n2C	Sm TGR block 40µM (no result: VACV Venus inh, VACV mCherry inh)
COC(=O)C[C@@H]1C=C[C@H](NC(=O)Nc2cc(F)ccc2F)[C@@H](CO)O1	none (no result: HCV inhibitor, Sm TGR block)
O=C(Cc1cccc2ccccc12)NN1C(=O)C2C(C1=O)C1C=CC2C12CC2 (configuration not stated)	none
COCCn1nnnc1C(c1ccc(Cl)cc1)N1CCN(C(=O)c2ccco2)CC1 (configuration not stated)	none
O=C1C2ON(c3ccccc3)C(c3ccncc3)C2C(=O)N1c1ccc(N2CCOCC2)cc1 (configuration not stated)	HCV inhibitor inconclusive, HCMV antiviral -74.9
Cc1ccc(OCC(=O)Nc2ccc(C(=O)OCc3cc(=O)n4c(C)csc4n3)cc2)cc1	none (no result: HCV inhibitor)
COCCN(C(=O)Nc1ccc(OC)cc1)c1nc2ccccc2s1	HCV inhibitor inconclusive, HCMV antiviral -97
CC(=O)c1ccc(N2CCN(c3ccc(S(=O)(=O)NCCCN(C)C)cc3[N+](=O)[O-])CC2)cc1	HCV inhibitor 11µM (no result: VACV Venus inh, VACV mCherry inh)
O=C(Cc1csc(-c2ccccc2)n1)NCc1ccco1	Sm TGR block 40µM (no result: VACV Venus inh, VACV mCherry inh)
COc1cccc(-n2c(=O)c3sc4ccccc4c3n(CC(=O)Nc3ccccc3C)c2=O)c1	none (no result: HCV inhibitor)
CCCC(C)NC(=O)COc1ccc(Sc2ccc(OCC(=O)NC(C)CCC)cc2)cc1 (configuration not stated)	HCV inhibitor inconclusive, FMDV antiviral inconclusive, HCMV antiviral -72, VACV mCherry inh inconclusive
Brc1cc2ccccc2[n+](Cc2ccccc2)c1	HCV inhibitor inconclusive, HCMV antiviral -101
